About 83,000 compounds went through this panel and 20% of them were active in at least one assay; those are over-represented in the sample as a whole.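 Cells were grown in 96-well plates and exposed to the test compound at a single concentration for 48 hours; results are reported as percent growth, with values below 10 considered active.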 The source made the active and inactive calls.
Columns and labels:
Experiment in all cases: NCI-60 one-dose screen, 48 h (100 = growth as untreated, 0 = no growth, -100 = all killed)
Details in all cases: 10 µM unless noted
NCI-H23 lung = tested on: NCI-H23 lung
NCI-H226 lung = tested on: NCI-H226 lung
NCI-H322M lung = tested on: NCI-H322M lung
HOP-62 NSCLC = tested on: HOP-62 NSCLC
NCI-H460 lung = tested on: NCI-H460 lung
HOP-92 NSCLC = tested on: HOP-92 NSCLC
NCI-H522 lung = tested on: NCI-H522 lung
A549/ATCC NSCLC = tested on: A549/ATCC NSCLC
786-0 renal = tested on: 786-0 renal
COLO 205 colon = tested on: COLO 205 colon
DU-145 prostate = tested on: DU-145 prostate
K-562 leukemia = tested on: K-562 leukemia
MALME-3M melanoma = tested on: MALME-3M melanoma
MDA-MB-231 breast = tested on: MDA-MB-231 breast
RXF 393 renal = tested on: RXF 393 renal
SF-268 CNS = tested on: SF-268 CNS
SF-295 CNS = tested on: SF-295 CNS
SF-539 CNS = tested on: SF-539 CNS
UACC-257 melanoma = tested on: UACC-257 melanoma
M14 melanoma = tested on: M14 melanoma

Measured: growth

COC1/C=C/OC2(C)Oc3c(C)c(O)c4c(O)c(c(C=NOC(c5ccccc5)c5ccccc5)c(O)c4c3C2=O)NC(=O)/C(C)=C/C=C/C(C)C(O)C(C)C(O)C(C)C(OC(C)=O)C1C (configuration not stated)
inactive: NCI-H23 lung 21.8% | NCI-H226 lung 20.3% | NCI-H322M lung 47.4% | NCI-H522 lung 13% | A549/ATCC NSCLC 16.3% | 786-0 renal 12.2% | DU-145 prostate 37.9% | K-562 leukemia 17.1% | MALME-3M melanoma 23.5% | SF-268 CNS 44.2% | SF-539 CNS 31.3% | UACC-257 melanoma 12.2% | M14 melanoma 23.2%
active: HOP-62 NSCLC -89.5% | NCI-H460 lung 2.85% | HOP-92 NSCLC -8.12% | COLO 205 colon -88.2% | MDA-MB-231 breast 8.78% | RXF 393 renal -3.93% | SF-295 CNS 1.59%

COc1ccc(/C=C/C(=O)c2cc3c(N)c(C(=O)Nc4ccccc4)sc3nc2C)cc1
inactive: NCI-H23 lung 28.8% | NCI-H226 lung 42.7% | NCI-H322M lung 35.9% | HOP-62 NSCLC 32.9% | HOP-92 NSCLC 40.6% | A549/ATCC NSCLC 16.8% | 786-0 renal 20.2% | DU-145 prostate 10.9% | K-562 leukemia 14.7% | MALME-3M melanoma 58.1% | MDA-MB-231 breast 13.3% | SF-268 CNS 22.6% | SF-295 CNS 11.6% | UACC-257 melanoma 69.5%
active: NCI-H460 lung -1.05% | NCI-H522 lung -17.9% | COLO 205 colon -17.4% | RXF 393 renal -19.2% | SF-539 CNS -27.3% | M14 melanoma 6.3%

O=C(Nc1ccc(F)cc1)c1cc2cc(Nc3nc(-c4ccccc4)nc4ccccc34)ccc2oc1=O
inactive: NCI-H23 lung 90.1% | NCI-H226 lung 102% | NCI-H322M lung 100% | HOP-62 NSCLC 84.2% | NCI-H460 lung 113% | HOP-92 NSCLC 103% | NCI-H522 lung 97.6% | A549/ATCC NSCLC 92.5% | 786-0 renal 98.4% | COLO 205 colon 123% | DU-145 prostate 108% | K-562 leukemia 102% | MALME-3M melanoma 103% | MDA-MB-231 breast 90.6% | RXF 393 renal 115% | SF-268 CNS 97.3% | SF-295 CNS 108% | SF-539 CNS 108% | UACC-257 melanoma 96.6% | M14 melanoma 102%

CCNC(=O)Oc1ccc(/C(=C(/C)Cc2ccc(OC)cc2)c2ccc(OCCN(CC)CC)cc2)cc1
inactive: NCI-H23 lung 78.2% | NCI-H226 lung 91.9% | NCI-H322M lung 76.9% | HOP-62 NSCLC 76.3% | NCI-H460 lung 13.5% | HOP-92 NSCLC 43.3% | NCI-H522 lung 58.1% | A549/ATCC NSCLC 51.7% | 786-0 renal 53.8% | DU-145 prostate 77.3% | MDA-MB-231 breast 45% | RXF 393 renal 49.7% | SF-268 CNS 67.1% | SF-295 CNS 40.8% | SF-539 CNS 74.5%
active: COLO 205 colon -69.1% | K-562 leukemia -45.2% | MALME-3M melanoma -17.8% | UACC-257 melanoma -56.3% | M14 melanoma -63.6%

C=C[C@]1(C)C=C2CC[C@@H]3C(C)(C)C(=O)CC[C@@]3(C)[C@@H]2CC1
inactive: NCI-H23 lung 104% | NCI-H226 lung 126% | NCI-H322M lung 77% | HOP-62 NSCLC 105% | NCI-H460 lung 109% | HOP-92 NSCLC 97.7% | NCI-H522 lung 94.6% | A549/ATCC NSCLC 101% | 786-0 renal 98.6% | COLO 205 colon 116% | DU-145 prostate 108% | K-562 leukemia 95.3% | MDA-MB-231 breast 111% | RXF 393 renal 127% | SF-268 CNS 97.6% | SF-295 CNS 101% | SF-539 CNS 103% | UACC-257 melanoma 106% | M14 melanoma 103%
active: MALME-3M melanoma 1.04%

C=C(C)[C@@H]1CC[C@]2(C(=O)O)CC[C@]3(C)[C@H](CC[C@@H]4[C@@]5(C)CCC(N)C(C)(C)[C@@H]5CC[C@]43C)[C@@H]12 (some centres not stated)
active: 786-0 renal 0.398% | COLO 205 colon -21.4% | K-562 leukemia -28.2% | MALME-3M melanoma -61.3%
inactive: NCI-H23 lung 81.5% | NCI-H226 lung 100% | NCI-H322M lung 68.9% | HOP-62 NSCLC 80.4% | NCI-H460 lung 33.1% | HOP-92 NSCLC 88.1% | NCI-H522 lung 11.7% | A549/ATCC NSCLC 47.9% | DU-145 prostate 33.1% | MDA-MB-231 breast 18.3% | RXF 393 renal 81.3% | SF-268 CNS 91.3% | SF-295 CNS 73.7% | SF-539 CNS 96.5% | UACC-257 melanoma 93.2% | M14 melanoma 27.1%

COCCOc1cc2ncnc(N3CCN(S(=O)(=O)c4ccccc4Cl)CC3)c2cc1OCCOC
inactive: NCI-H23 lung 85.8% | NCI-H226 lung 95.5% | NCI-H322M lung 98.3% | HOP-62 NSCLC 90.4% | NCI-H460 lung 103% | HOP-92 NSCLC 75.6% | NCI-H522 lung 65.8% | A549/ATCC NSCLC 86.7% | 786-0 renal 89.2% | COLO 205 colon 96.8% | DU-145 prostate 91.2% | K-562 leukemia 41.3% | MALME-3M melanoma 67.9% | MDA-MB-231 breast 74.8% | RXF 393 renal 83.9% | SF-268 CNS 86.2% | SF-295 CNS 82.7% | SF-539 CNS 88.8% | UACC-257 melanoma 83.5% | M14 melanoma 71.9%

CN(C)C(=O)c1cc2cnc(Nc3ccc(-c4csc5c(=S)cc(N6CCOCC6)oc45)cc3)nc2n1C1CCCC1
active: NCI-H23 lung 7.49% | HOP-62 NSCLC 6.1% | NCI-H460 lung 3.26% | HOP-92 NSCLC -5.69% | NCI-H522 lung 4.24% | A549/ATCC NSCLC 5.94% | 786-0 renal 9.52% | COLO 205 colon -33.9% | RXF 393 renal -53.9% | SF-295 CNS 1.23% | SF-539 CNS -24.5% | UACC-257 melanoma 4.13% | M14 melanoma 7.51%
inactive: NCI-H226 lung 15.8% | NCI-H322M lung 18.4% | DU-145 prostate 16.9% | K-562 leukemia 10% | MALME-3M melanoma 17.8% | MDA-MB-231 breast 10.2% | SF-268 CNS 11.1%

Cc1ccc(-c2nc3nc(-c4ccc(F)cc4)nc(N4CCCNCC4)c3o2)cc1
active: NCI-H23 lung -79.2% | NCI-H322M lung -99% | HOP-62 NSCLC -62.2% | NCI-H460 lung -83.2% | HOP-92 NSCLC -57.6% | NCI-H522 lung -65.2% | A549/ATCC NSCLC -82.4% | 786-0 renal -86.4% | COLO 205 colon -77.6% | DU-145 prostate -94.8% | K-562 leukemia -28.4% | MALME-3M melanoma -72.7% | MDA-MB-231 breast -85.1% | RXF 393 renal -79.8% | SF-268 CNS -65.7% | SF-295 CNS -86.3% | SF-539 CNS -97.9% | UACC-257 melanoma -72.2% | M14 melanoma -86.6%
inactive: NCI-H226 lung 112%

CC(=NCc1ccccc1)c1ccc(O)cc1O
inactive: NCI-H23 lung 97.5% | NCI-H226 lung 101% | NCI-H322M lung 103% | HOP-62 NSCLC 101% | NCI-H460 lung 107% | HOP-92 NSCLC 76.2% | NCI-H522 lung 111% | A549/ATCC NSCLC 100% | 786-0 renal 105% | COLO 205 colon 105% | DU-145 prostate 112% | K-562 leukemia 96.6% | MALME-3M melanoma 93.8% | MDA-MB-231 breast 96.9% | RXF 393 renal 122% | SF-268 CNS 101% | SF-295 CNS 123% | SF-539 CNS 97.8% | UACC-257 melanoma 88.1% | M14 melanoma 104%

O=C(CN1C(=O)S/C(=C\C(Cl)=C\c2ccccc2)C1=O)NCCCn1ccnc1
active: NCI-H522 lung -3.5% | 786-0 renal 9.43% | COLO 205 colon 4.93% | K-562 leukemia 5.22% | RXF 393 renal -25.9%
inactive: NCI-H23 lung 24% | NCI-H226 lung 41.9% | NCI-H322M lung 90.8% | HOP-62 NSCLC 84.9% | NCI-H460 lung 68.5% | HOP-92 NSCLC 52.5% | A549/ATCC NSCLC 85.2% | DU-145 prostate 31.5% | MALME-3M melanoma 25.4% | MDA-MB-231 breast 21.5% | SF-268 CNS 86.7% | SF-295 CNS 79.8% | SF-539 CNS 15.2% | UACC-257 melanoma 75.1% | M14 melanoma 21.3%

CC(C)(C)CC(N)=O
inactive: NCI-H23 lung 100% | NCI-H226 lung 95.6% | NCI-H322M lung 108% | HOP-62 NSCLC 89.4% | NCI-H460 lung 103% | HOP-92 NSCLC 104% | NCI-H522 lung 111% | A549/ATCC NSCLC 97.6% | 786-0 renal 101% | COLO 205 colon 109% | DU-145 prostate 111% | K-562 leukemia 116% | MALME-3M melanoma 102% | RXF 393 renal 103% | SF-268 CNS 105% | SF-295 CNS 92.5% | SF-539 CNS 95.3% | UACC-257 melanoma 95% | M14 melanoma 92%

O=C(/C=C/C12c3ccccc3C(c3ccccc31)C1C(=O)NC(=O)C12)c1ccncc1 (configuration not stated)
inactive: NCI-H23 lung 23.2% | NCI-H226 lung 78.9% | NCI-H322M lung 35.6% | NCI-H460 lung 24.9% | HOP-92 NSCLC 23.6% | NCI-H522 lung 28.5% | A549/ATCC NSCLC 86.1% | 786-0 renal 20.6% | DU-145 prostate 13% | MALME-3M melanoma 37.1% | MDA-MB-231 breast 15% | RXF 393 renal 13.4% | SF-268 CNS 10.2% | SF-295 CNS 28.4% | UACC-257 melanoma 32.3% | M14 melanoma 20.3%
active: HOP-62 NSCLC 4.78% | K-562 leukemia 6.6% | SF-539 CNS 5.79%

C=C1C(=O)O[C@H]2[C@H]1CC/C(COC(=O)NCc1ccc(Cn3c(=O)sn(CCCI)c3=O)cc1)=C\CC[C@@]1(C)O[C@@H]21
active: HOP-92 NSCLC -29.3% | NCI-H522 lung -68.2% | 786-0 renal 6.22% | K-562 leukemia 4.22% | MALME-3M melanoma -75.5% | RXF 393 renal -5.91% | M14 melanoma -42%
inactive: NCI-H23 lung 72.1% | NCI-H226 lung 77.9% | NCI-H322M lung 97.5% | HOP-62 NSCLC 96% | NCI-H460 lung 102% | A549/ATCC NSCLC 95.5% | DU-145 prostate 13% | MDA-MB-231 breast 10.9% | SF-268 CNS 75% | SF-295 CNS 99.3% | SF-539 CNS 40% | UACC-257 melanoma 28.8%

Reference: PubChem BioAssay (NCI)
